Experimental data from PubChem BioAssay (Tox21).
Records with an inconclusive call do not appear. Active and inactive are the calls of the source. Unless noted, the call rests on the fitted dose curve; in most records, active means well fitted curve in the direction sought with a large enough effect in the repeat runs; inconclusive means weak or mixed curves; inactive means no such curve, though single readings can be large; an effect the other way counts as inactive or inconclusive.

Key:
[1] = A CellTox Green Cytotoxicity Assay to monitor cytotoxicity in HepG2 cells - 16 hour (AID 1224876); further: nearly all actives have a fitted effect of over 45% in size
Procedure, shortened: (§1)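 Nonlytic assay: viable cells exclude the dye, so fluorescence scales with cell death. HepG2 at 600 cells/well, compounds added after 5 h, signal read across 40 h.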

[2] = qHTS RealTime-Glo MT Cell Viability Assay in HepG2 cells - 32 hour (AID 1224877); further: nearly all actives have a fitted effect of over 55% in size
Procedure, shortened: (§2)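 Cells + NanoLuc/prosubstrate dispensed (600 cells/well) → 5 h at 37 C/5% CO2 → compounds in DMSO transferred → 40 h incubation at 37 C, luminescence read at 0, 8, 16, 24, 32, 40 h.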

[3] = A CellTox Green Cytotoxicity Assay to monitor cytotoxicity in HepG2 cells - 24 hour (AID 1224878); further: nearly all actives have a fitted effect of over 45% in size
Procedure, shortened: as §1

[4] = A CellTox Green Cytotoxicity Assay to monitor cytotoxicity in HepG2 cells - 40 hour (AID 1224879); further: nearly all actives have a fitted effect of over 40% in size
Procedure, shortened: as §1

[5] = qHTS RealTime-Glo MT Cell Viability Assay in HEK293 cells - 0 hour (AID 1224880); further: top concentration of the series differs between compounds; nearly all actives have a fitted effect of over 45% in size
Procedure, shortened: (§3)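 Tox21 screen in HEK293 using RealTime-Glo MT chemistry, with cells and reagent co-dispensed. Luminescence proportional to viable cell number was captured at intervals during 40 h compound exposure at 37 C.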

[6] = A CellTox Green Cytotoxicity Assay to monitor cytotoxicity in HepG2 cells - 0 hour (AID 1224882); further: nearly all actives have a fitted effect of over 35% in size
Procedure, shortened: as §1

[7] = A CellTox Green Cytotoxicity Assay to monitor cytotoxicity in HepG2 cells - 32 hour (AID 1224883); further: nearly all actives have a fitted effect of over 50% in size
Procedure, shortened: as §1

[8] = A CellTox Green Cytotoxicity Assay to monitor cytotoxicity in HEK293 cells - 8 hour (AID 1224884); further: nearly all actives have a fitted effect of over 35% in size
Procedure, shortened: (§4)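 Seeding of HEK293 cells together with cytotoxicity dye preceded a 5 h incubation at 37 C/5% CO2. Test compounds in DMSO were then added and fluorescence monitored across 40 h.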

[9] = qHTS RealTime-Glo MT Cell Viability Assay in HepG2 cells - 16 hour (AID 1224885); further: nearly all actives have a fitted effect of over 50% in size
Procedure, shortened: as §2

[10] = qHTS RealTime-Glo MT Cell Viability Assay in HEK293 cells - 24 hour (AID 1224886); further: top concentration of the series differs between compounds; nearly all actives have a fitted effect of over 50% in size
Procedure, shortened: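 Tox21 10K qHTS, HEK293, 600 cells/well, RealTime-Glo reagent co-dispensed with cells; 5 h preincubation, compound by pintool, 37 C, luminescence at 0–40 h.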

[11] = qHTS RealTime-Glo MT Cell Viability Assay in HepG2 cells - 0 hour (AID 1224889); further: nearly all actives have a fitted effect of over 50% in size
Procedure, shortened: as §2

[12] = A CellTox Green Cytotoxicity Assay to monitor cytotoxicity in HepG2 cells - 8 hour (AID 1224890); further: nearly all actives have a fitted effect of over 45% in size
Procedure, shortened: as §1

[13] = qHTS assay to identify small molecule antagonists of the estrogen receptor alpha (ER-alpha) signaling pathway using the BG1 cell line in the presence of 0.1 nM 17-beta-estradiol - cell viability counter screen (AID 1259241); further: nearly all actives have a fitted effect of over 40% in size
Procedure, shortened: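 Cells were plated and left 24 hr, compounds in DMSO were pinned in, 17beta-estradiol was added to 0.1 nM final, and after 22 hr CellTiter-Fluor reagent was added for 30 min before fluorescence was read.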

[14] = qHTS assay to identify small molecule antagonists of the androgen receptor (AR) signaling pathway using the MDA cell line in the presence of 0.5 nM R1881 - cell viability counter screen (AID 1259242); further: nearly all actives have a fitted effect of over 45% in size
Procedure, shortened: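 R1881 at 0.5 nM final stimulated MDA-kb2 cells during 16 hr compound treatment at 37C. Cytotoxicity read: CellTiter-Fluor fluorescence after 30 min.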

[15] = target: Androgen receptor (Homo sapiens) (UniProt P10275); experiment: qHTS assay to identify small molecule antagonists of the androgen receptor (AR) signaling pathway using the MDA cell line in the presence of 0.5 nM R1881 (AID 1259243); further: nearly all actives have a fitted effect of over 50% in size
Chain of Androgen receptor (Homo sapiens) (P10275 whole entry, looked up): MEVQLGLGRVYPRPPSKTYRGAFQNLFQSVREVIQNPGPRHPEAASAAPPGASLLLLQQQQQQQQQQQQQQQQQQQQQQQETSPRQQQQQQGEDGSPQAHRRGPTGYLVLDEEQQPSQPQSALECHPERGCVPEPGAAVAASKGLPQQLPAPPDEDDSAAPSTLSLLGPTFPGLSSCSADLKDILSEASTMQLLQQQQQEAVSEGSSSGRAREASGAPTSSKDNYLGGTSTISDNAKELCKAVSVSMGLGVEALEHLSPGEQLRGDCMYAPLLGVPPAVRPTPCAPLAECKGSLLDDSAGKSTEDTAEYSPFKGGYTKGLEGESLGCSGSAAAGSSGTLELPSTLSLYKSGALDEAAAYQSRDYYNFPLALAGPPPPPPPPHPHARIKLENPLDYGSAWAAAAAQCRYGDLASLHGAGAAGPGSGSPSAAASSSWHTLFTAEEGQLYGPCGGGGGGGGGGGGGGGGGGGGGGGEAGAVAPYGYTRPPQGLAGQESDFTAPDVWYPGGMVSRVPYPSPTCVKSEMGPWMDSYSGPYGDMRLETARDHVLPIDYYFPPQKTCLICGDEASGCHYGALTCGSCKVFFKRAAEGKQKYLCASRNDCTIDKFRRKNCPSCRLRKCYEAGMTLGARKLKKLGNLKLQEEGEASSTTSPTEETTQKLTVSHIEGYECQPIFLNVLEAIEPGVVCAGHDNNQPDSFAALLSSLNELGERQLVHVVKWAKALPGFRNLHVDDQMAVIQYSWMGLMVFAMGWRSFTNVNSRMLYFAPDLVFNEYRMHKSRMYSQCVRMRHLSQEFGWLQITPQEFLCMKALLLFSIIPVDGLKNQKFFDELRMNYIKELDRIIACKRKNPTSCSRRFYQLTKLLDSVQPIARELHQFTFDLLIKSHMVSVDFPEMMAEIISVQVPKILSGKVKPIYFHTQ
Procedure, shortened: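 We exposed MDA-kb2 cells to compounds under 0.5 nM R1881 stimulation for 16 hr at 37C and quantified MMTV-driven luciferase by luminescence.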

[16] = target: Estrogen receptor (Homo sapiens) (UniProt P03372); experiment: qHTS assay to identify small molecule antagonists of the estrogen receptor alpha (ER-alpha) signaling pathway using the BG1 cell line in the presence of 0.1 nM 17-beta-estradiol (AID 1259244); further: nearly all actives have a fitted effect of over 50% in size
Chain of Estrogen receptor (Homo sapiens) (P03372 whole entry, looked up): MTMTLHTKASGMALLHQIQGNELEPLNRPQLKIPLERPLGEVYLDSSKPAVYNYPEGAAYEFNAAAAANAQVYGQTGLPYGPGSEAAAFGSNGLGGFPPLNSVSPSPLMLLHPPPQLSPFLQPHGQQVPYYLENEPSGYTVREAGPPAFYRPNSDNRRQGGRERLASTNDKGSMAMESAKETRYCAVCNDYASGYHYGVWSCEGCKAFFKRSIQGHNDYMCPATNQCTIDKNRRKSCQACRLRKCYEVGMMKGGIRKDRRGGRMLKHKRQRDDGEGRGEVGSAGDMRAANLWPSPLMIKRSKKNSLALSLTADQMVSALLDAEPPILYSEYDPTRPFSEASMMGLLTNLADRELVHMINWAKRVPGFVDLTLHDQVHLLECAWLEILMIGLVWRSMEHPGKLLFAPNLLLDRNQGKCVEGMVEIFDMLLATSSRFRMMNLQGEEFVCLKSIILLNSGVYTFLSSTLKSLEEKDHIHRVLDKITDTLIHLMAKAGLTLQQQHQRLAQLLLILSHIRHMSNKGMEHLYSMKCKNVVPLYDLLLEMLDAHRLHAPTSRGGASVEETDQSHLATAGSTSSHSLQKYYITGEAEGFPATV
Procedure, shortened: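 VM7Luc4E2; 4xERE-luciferase; 0.1 nM E2 final; 22 h co-incubation, 37C; ONE-Glo luminescence after 30 min at room temperature.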

[17] = qHTS assay to identify small molecule phospholipidosis (PLD) inducers (AID 1259344; active means well fitted curve in the direction sought with a large enough effect; an effect the other way counts as inactive or inconclusive)
Procedure, shortened: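 Phospholipidosis is scored by imaging LipidTOX-stained pits in HepG2 cells exposed to compound for 24 h at 37 C; pit counts and integrated intensities per well and per cell serve as outputs.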

[18] = A CellTox Green Cytotoxicity Assay to monitor cytotoxicity in HEK293 cells - 32 hour (AID 1224881); further: nearly all actives have a fitted effect of over 40% in size
Procedure, shortened: as §4

[19] = A CellTox Green Cytotoxicity Assay to monitor cytotoxicity in HEK293 cells - 16 hour (AID 1224888); further: nearly all actives have a fitted effect of over 35% in size
Procedure, shortened: as §4

[20] = qHTS RealTime-Glo MT Cell Viability Assay in HEK293 cells - 8 hour (AID 1224887)
Procedure, shortened: as §3
On the % scale 0 is the no-effect control and ±100 the full control effect.

CCC(=O)c1c(O)cc(O)cc1O
inactive: Potency [1] | outcome [2] | Potency [3] | Potency [4] | Potency [5] | Potency [6] | Potency [7] | Potency [8] | outcome [9] | Potency [10] | Potency [11] | Potency [12] | outcome [13] | outcome [14] | Potency [15] | outcome [16] | outcome [17]

[O]=[Mo](=[O])=[O]
inactive: cytotoxicity increase [1] -8.07% [at 15.8 µM] | activity change, negative = cytotoxic [2] 0.396% [at 15.8 µM] | cytotoxicity [3] -10.8% [at 15.8 µM] | cytotoxicity increase [4] -15% [at 15.8 µM] | cytotoxicity increase [18] -39.2% [at 15.8 µM] | cytotoxicity [6] -4.74% [at 15.8 µM] | cytotoxicity increase [7] -13.6% [at 15.8 µM] | activity change, negative = cytotoxic [9] 6.22% [at 15.8 µM] | activity change [19] -32.5% [at 15.8 µM, hits give high values] | activity change, negative = cytotoxicity [11] 1.95% [at 15.8 µM] | cytotoxicity increase [12] -8.17% [at 15.8 µM] | activity change, negative = cytotoxicity [13] 0.14% [at 19 µM] | viability change, negative = cytotoxic [14] 3.82% [at 19 µM] | activity change, negative = inhibition [16] 3.96% [at 19 µM]

COCCc1ccccn1
inactive: Potency [1] | outcome [2] | Potency [3] | Potency [4] | Potency [5] | Potency [18] | Potency [7] | outcome [9] | Potency [10] | Potency [20] | Potency [19] | Potency [11] | Potency [12] | outcome [13] | Potency [15] | outcome [16]

C/C=C(\C)C(C)=O
inactive: Potency [1] | outcome [2] | Potency [3] | Potency [4] | Potency [18] | Potency [6] | Potency [8] | outcome [9] | Potency [10] | Potency [20] | Potency [19] | Potency [11] | Potency [12] | outcome [13] | outcome [14] | Potency [15] | outcome [16]

Cc1cc(-c2ccccc2)nnc1NCCN1CCOCC1
inactive: Potency [1] | outcome [2] | Potency [3] | Potency [4] | Potency [5] | Potency [18] | Potency [7] | Potency [8] | outcome [9] | Potency [10] | Potency [19] | Potency [11] | Potency [12] | outcome [13] | outcome [14] | outcome [16]

CCCC(=O)Nc1ccc(OCC(O)CNC(C)C)c(C(C)=O)c1 (stereo unspecified)
inactive: Potency [1] | outcome [2] | Potency [3] | Potency [5] | Potency [18] | Potency [6] | Potency [7] | Potency [8] | outcome [9] | Potency [10] | Potency [20] | Potency [19] | Potency [11] | Potency [12] | outcome [13] | outcome [14] | outcome [16] | outcome [17]

O=Cc1ccccc1Cl
inactive: Potency [1] | outcome [2] | Potency [3] | Potency [4] | Potency [5] | Potency [6] | Potency [7] | outcome [9] | Potency [10] | Potency [20] | Potency [11] | Potency [12] | outcome [13]

C/C=C(\C)C(=O)OCCc1ccccc1
inactive: Potency [1] | outcome [2] | Potency [3] | Potency [4] | Potency [5] | Potency [6] | Potency [7] | outcome [9] | Potency [10] | Potency [20] | Potency [19] | Potency [11] | Potency [12] | outcome [13] | outcome [14]
